Several values for one entry are separate records, joined by “and”; a condition that tells them apart may be missing. Equal entries are not always repeated. The campaign covered roughly 5,500 compounds. About 2,000 (36%) were called active. About 18% were inconclusive and are not listed. Rule as the data show it: active = normalized growth mostly below about 0.91 (no sharp cut-off); inconclusive = no clear call, values can overlap the other calls; inactive = mostly above about 0.92. This is one part of the list.
Test: chemical genetic growth profiling, strain panel (AID 1159580);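 also: tested at 20 µM; growth read once vehicle control cultures reached saturation at 30 °C; 1 = growth at the plate median or of vehicle wells; lower values mean less growth of the strain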
Conditions: S. cerevisiae deletion strains, growth OD

Measured: normalized growth

CC12CCC(=O)C=C1CCC1C2[C@@H](O)CC2(C)C1CC[C@]2(O)C(=O)COP(=O)(O)O (stereo partly drawn)
inactive: locus YAL013W, strain DEP1, hits give low values 1.02 | locus YAL021C, strain ccr4, hits give low values 1 | locus YAL026C, strain drs2, hits give low values 0.999 | locus YAL030W, strain snc1, hits give low values 1.01 | locus YBL061C, strain skt5, hits give low values 0.998 | locus YBR009C, strain hhf1, hits give low values 0.994 | locus YBR021W, strain FUR4, hits give low values 1.02 | locus YBR023C, strain chs3, hits give low values 0.992 | locus YBR171W, strain sec66, hits give low values 1 | locus YBR229C, strain ROT2, hits give low values 1.01 | locus YBR231C, strain swc5, hits give low values 0.989 | locus YBR279W, strain paf1, hits give low values 1 | locus YCL011C, strain gbp2, hits give low values 0.991 | locus YCL016C, strain dcc1, hits give low values 0.973 | locus YCL029C, strain bik1, hits give low values 1.01 | locus YCL061C, strain MRC1, hits give low values 0.999 | locus YCL069W, strain vba3, hits give low values 1.01 | locus YCR088W, strain abp1, hits give low values 0.995 | locus YDL005C, strain med2, hits give low values 0.997 | locus YDL035C, strain GPR1, hits give low values 1.01 | locus YDL040C, strain nat1, hits give low values 1.01 | locus YDL074C, strain BRE1, hits give low values 1.02 | locus YDL101C, strain DUN1, hits give low values 1.01 | locus YDL185W, strain tfp1, hits give low values 1 | locus YDL192W, strain arf1, hits give low values 1.01 | locus YDR001C, strain nth1, hits give low values 0.996 | locus YDR069C, strain doa4, hits give low values 1.01 | locus YDR101C, strain arx1, hits give low values 1.03 | locus YDR137W, strain rgp1, hits give low values 0.992 | locus YDR150W, strain NUM1, hits give low values 1.02 | locus YDR159W, strain sac3, hits give low values 1 | locus YDR162C, strain NBP2, hits give low values 1.01 | locus YDR195W, strain ref2 0.992 | locus YDR297W, strain sur2, hits give low values 0.996 | locus YDR318W, strain mcm21, hits give low values 0.999 | locus YDR334W, strain swr1, hits give low values 0.998 | locus YDR335W, strain msn5, hits give low values 1.01 | locus YDR388W, hits give low values 1 | locus YDR392W, strain spt3, hits give low values 0.928 | locus YDR502C, strain sam2, hits give low values 1 | locus YEL003W, strain gim4, hits give low values 1 | locus YEL037C, strain rad23, hits give low values 1.01 | locus YEL061C, strain CIN8 (second series), hits give low values 1 | locus YEL061C, strain CIN8, hits give low values 1.02 | locus YER015W, strain faa2, hits give low values 1 | locus YER016W, strain bim1, hits give low values 1 | locus YER110C, hits give low values 1.01 | locus YER111C, strain swi4, hits give low values 1 | locus YER155C, strain BEM2 (second series), hits give low values 1.01 | locus YER155C, strain BEM2, hits give low values 1.01 | locus YER167W, strain BCK2, hits give low values 1.01 | locus YFR010W, strain ubp6, hits give low values 1.01 | locus YGL078C, strain dbp3, hits give low values 0.994 | locus YGL086W, strain mad1, hits give low values 1 | locus YGL167C, strain pmr1, hits give low values 0.996 | locus YGL173C, strain kem1, hits give low values 0.995 | locus YGL227W, strain vid30, hits give low values 0.996 | locus YGL240W, strain doc1, hits give low values 1.01 | locus YGL248W, strain PDE1, hits give low values 1 | locus YGL253W, strain hxk2, hits give low values 1.01 | locus YGR078C, strain PAC10, hits give low values 1.01 | locus YGR135W, strain pre9, hits give low values 0.997 | locus YGR229C, strain SMI1, hits give low values 1.02 | locus YGR252W, strain gcn5, hits give low values 0.958 | locus YHR013C, strain ard1, hits give low values 0.991 | locus YHR027C, strain rpn1, hits give low values 0.994 | locus YHR030C, strain SLT2, hits give low values 1.02 and 0.987 | locus YHR079C, strain IRE1 (second series), hits give low values 1 | locus YHR079C, strain IRE1, hits give low values 0.96 | locus YHR094C, strain hxt1, hits give low values 1.01 | locus YHR129C, strain ARP1, hits give low values 1.01 | locus YHR142W, strain chs7, hits give low values 0.993 | locus YHR200W, strain rpn10, hits give low values 1.01 | locus YIL066C, strain RNR3, hits give low values 1.02 | locus YIL073C, strain SPO22, hits give low values 1.01 | locus YIL125W, strain kgd1, hits give low values 0.985 | locus YIR030C, strain dcg1, hits give low values 1.01 | locus YJL092W, strain hpr5, hits give low values 1 | locus YJL095W, strain BCK1 (second series), hits give low values 0.995 | locus YJL095W, strain BCK1, hits give low values 1.01 and 0.981 | locus YJL115W, strain asf1, hits give low values 0.997 | locus YJL129C, strain trk1, hits give low values 1.01 | locus YJL134W, strain LCB3, hits give low values 1.01 | locus YJL154C, strain vps35, hits give low values 1 | locus YJL164C, strain tpk1, hits give low values 0.995 | locus YJL166W, strain qcr8, hits give low values 0.986 | locus YJL168C, strain set2, hits give low values 0.998 | locus YJL187C, strain SWE1 (second series), hits give low values 1.01 | locus YJL187C, strain SWE1, hits give low values 1 | locus YJR043C, strain POL32, hits give low values 1.02 | locus YJR066W, strain TOR1, hits give low values 0.917 | locus YKL009W, strain mrt4, hits give low values 1.01 | locus YKL068W, hits give low values 1.01 | locus YKL085W, strain MDH1 (second series), hits give low values 1 | locus YKL085W, strain MDH1, hits give low values 1 | locus YKL160W, strain elf1, hits give low values 0.985 | locus YKL190W, strain CNB1, hits give low values 1.02 | locus YKR001C, strain vps1, hits give low values 0.997 | locus YKR026C, strain gcn3, hits give low values 1.01 | locus YKR091W, strain srl3, hits give low values 1 | locus YLL001W, strain dnm1, hits give low values 0.982 | locus YLL026W, hits give low values 1 | locus YLL041C, strain sdh2, hits give low values 0.997 | locus YLR027C, strain aat2, hits give low values 1.01 | locus YLR039C, strain RIC1, hits give low values 0.976 | locus YLR058C, strain SHM2, hits give low values 1 | locus YLR102C, strain apc9, hits give low values 0.998 | locus YLR113W, strain HOG1, hits give low values 1 | locus YLR221C, strain rsa3, hits give low values 0.986 | locus YLR258W, strain gsy2, hits give low values 1.03 | locus YLR262C, strain YPT6 (second series), hits give low values 0.987 | locus YLR262C, strain YPT6, hits give low values 1.06 | locus YLR268W, strain sec22, hits give low values 0.993 | locus YLR320W, strain mms22, hits give low values 0.994 | locus YLR330W, strain CHS5, hits give low values 1.01 | locus YLR342W, strain FKS1 (second series), hits give low values 1 | locus YLR342W, strain FKS1, hits give low values 1 | locus YLR357W, strain rsc2, hits give low values 0.998 | locus YLR370C, strain arc18, hits give low values 1.01 | locus YLR371W, strain rom2, hits give low values 0.994 | locus YLR384C, strain iki3, hits give low values 0.995 | locus YLR418C, strain cdc73, hits give low values 0.982 | locus YML016C, strain PPZ1, hits give low values 1 | locus YML032C, strain rad52, hits give low values 0.991 | locus YML120C, strain ndi1, hits give low values 0.995 | locus YML124C, strain tub3, hits give low values 0.999 | locus YMR058W, strain fet3, hits give low values 0.998 | locus YMR078C, strain ctf18, hits give low values 1 | locus YMR125W, strain sto1, hits give low values 0.997 | locus YMR129W, hits give low values 1 | locus YMR205C, strain PFK2, hits give low values 0.983 | locus YMR223W, strain ubp8, hits give low values 0.993 | locus YMR231W, strain pep5, hits give low values 1 | locus YMR263W, strain SAP30, hits give low values 1.02 | locus YMR307W, strain GAS1, hits give low values 0.988 | locus YNL067W, strain RPL9B, hits give low values 1.02 | locus YNL071W, strain lat1, hits give low values 1 | locus YNL128W, strain TEP1, hits give low values 1.03 | locus YNL183C, strain NPR1, hits give low values 0.951 | locus YNL209W, strain ssb2, hits give low values 1 | locus YNL233W, strain BNI4, hits give low values 1.01 | locus YNL248C, strain rpa49, hits give low values 1.01 | locus YNL250W, strain rad50, hits give low values 1 | locus YNL271C, strain bni1, hits give low values 1 | locus YNL298W, strain CLA4, hits give low values 0.992 | locus YNL307C, strain MCK1, hits give low values 1 | locus YNL322C, strain KRE1 (second series), hits give low values 0.999 | locus YNR049C, strain mso1, hits give low values 0.995 | locus YNR052C, strain pop2, hits give low values 0.998 | locus YOL012C, strain htz1 0.651 | locus YOL147C, strain pex11, hits give low values 1.01 | locus YOR001W, strain rrp6, hits give low values 0.989 | locus YOR061W, strain CKA2, hits give low values 1 | locus YOR069W, strain VPS5, hits give low values 1.01 | locus YOR070C, strain gyp1, hits give low values 0.999 | locus YOR080W, strain dia2, hits give low values 0.999 | locus YOR083W, strain WHI5, hits give low values 0.993 | locus YOR106W, strain vam3, hits give low values 0.976 | locus YOR136W, strain idh2, hits give low values 0.995 | locus YOR144C, strain elg1, hits give low values 1 | locus YOR184W, strain ser1, hits give low values 0.992 | locus YOR231W, strain MKK1, hits give low values 0.981 | locus YOR265W, strain rbl2, hits give low values 1 | locus YOR270C, strain vph1, hits give low values 1.01 | locus YOR290C, strain snf2, hits give low values 0.914 | locus YOR316C, strain cot1, hits give low values 1.01 | locus YPL051W, strain arl3, hits give low values 0.986 | locus YPL055C, strain LGE1, hits give low values 1.01 | locus YPL078C, strain atp4, hits give low values 0.995 | locus YPL106C, strain sse1, hits give low values 0.969 | locus YPL240C, strain hsp82, hits give low values 0.991 | locus YPL241C, strain CIN2, hits give low values 1.01 | locus YPL256C, strain CLN2, hits give low values 0.957 | locus YPR119W, strain clb2, hits give low values 1 | locus YPR141C, strain kar3, hits give low values 1.01 | locus YPR163C, strain tif3, hits give low values 1.01 | locus YPR167C, strain met16, hits give low values 0.998 | strain wtn01, hits give low values 1
